From PubChem BioAssay
Sampled rows, rich in hits. Any-hit rate of the full collection: about 3.8%.
tim23-1 inh: tim23-1 yeast growth inhibition; inhibition, % at 20 µM; S. cerevisiae tim23-1 growth, BacTiter-Glo luminescence, 24 h; actives 1.3% (n = 330,000);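 active = growth inhibition of the mutant yeast at or above 50%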;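 note: temperature-sensitive mutant grown at 25 °C; plate controls were DMSO-treated mutant yeast for no effect and medium wells lacking yeast for full effect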
PfHsp90 yeast 2: inhibits growth of yeast expressing Plasmodium falciparum Hsp90; actives 0.32% (n = 310,000); inhibition, % at 9.4 µM; S. cerevisiae expressing PfHsp90, BacTiter-Glo ATP, 48 h; yeast lacking PDR1 and PDR3 efflux regulators; AID 504621;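 active = every replicate shows inhibition above about 80%, whatever the replicate mean, limit read from the data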;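 note: 0% = DMSO neutral controls and 100% = 20 µM radicicol positive controls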
B2AR ag: agonists of human beta-2 adrenergic receptor inducing internalization; P07550; Am2.2-beta2AR cells, FAP receptor internalization, flow cytometry; response, % (concentration not given with the values); actives 0.43% (n = 340,000); AID 504454;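 active = response above a set limit, near 3 SD of response in nonfluorescent compounds, cut at about 42% in these data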
Target sequence (P07550 whole entry, looked up): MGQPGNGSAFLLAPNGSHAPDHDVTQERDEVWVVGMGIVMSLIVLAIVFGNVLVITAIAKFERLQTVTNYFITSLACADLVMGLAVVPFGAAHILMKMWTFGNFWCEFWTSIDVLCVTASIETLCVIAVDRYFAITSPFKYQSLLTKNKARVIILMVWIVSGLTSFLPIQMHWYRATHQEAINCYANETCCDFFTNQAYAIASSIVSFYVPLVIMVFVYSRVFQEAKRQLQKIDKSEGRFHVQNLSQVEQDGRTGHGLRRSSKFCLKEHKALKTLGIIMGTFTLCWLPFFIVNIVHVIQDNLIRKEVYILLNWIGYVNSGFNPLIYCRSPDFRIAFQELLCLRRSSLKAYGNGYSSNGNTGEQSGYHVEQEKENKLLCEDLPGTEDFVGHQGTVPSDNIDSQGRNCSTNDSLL
TIM10 inh: growth inhibitors of TIM10 yeast strain | AID 463195 | actives 1.4% (n = 330,000) | S. cerevisiae TIM10 strain growth, BacTiter-Glo luminescence, 24 h | inhibition, % at 10 µM;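 active = inhibition of 40% or more at the single tested concentration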;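 note: wild-type TIM10 isogenic control strain grown at permissive 25 °C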
tim10-1 inh: tim10-1 yeast growth inhibition. inhibition, % at 20 µM. actives 2.2% (n = 330,000). S. cerevisiae tim10-1 ts strain growth, BacTiter-Glo, 24 h;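 active = inhibition of at least 40%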;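 note: mutant grown at 25 °C; 0% = DMSO wells with yeast and 100% = wells holding no yeast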
tim10 confirm: TIM10 yeast growth inhibition, confirmed. shares compounds with TIM10 inh. S. cerevisiae tim10 strain growth, BacTiter-Glo luminescence, 24 h. inhibition, % at 10 µM. actives 63% (n = 4,600);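 active = inhibition of yeast growth at or above a set limit in either of two replicates at 10 µM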;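 note: this counterscreen used the strain with wild-type TIM10; 0% = yeast with DMSO and 100% = medium wells lacking yeast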
Numbers without * were called inactive; x = not tested or not shown.

SMILES	tim23-1 inh	PfHsp90 yeast 2	B2AR ag	TIM10 inh	tim10-1 inh	tim10 confirm
COc1ccc(NC(=O)COC(=O)C2CCN(S(=O)(=O)c3ccccc3)CC2)cc1Cl	23.6	-20.9	-6.5	7.6	22.3	x
COc1ccc(-n2cc(-c3ccccc3)c3c(N4CCOCC4)ncnc32)cc1	18.8	1.0	26.1	8.7	25.2	x
Cc1cccc(NC(=O)NC2CCCCCCC2)c1	38.5	-10.3	-5.8	24.5	13.4	x
CCOC(=O)N1CCN(C(=O)c2ccc3c(c2)N=C(CC)c2cc(C)ccc2S3)CC1	30.2	9.7	-1.8	40.4*	20.5	6.2
CCC(C)c1ccc(S(=O)(=O)N2CCN(C(=O)c3ccc(Cl)c(S(=O)(=O)N4CCOCC4)c3)CC2)cc1 (centres undefined)	x	2.8	0.9	x	x	x
COc1ccccc1C(=O)N/N=C(\C)CC(=O)Nc1ccc2c(c1)OCCO2	15.8	-12.8	2.2	9.6	-9.9	x
Cc1ccc(C(=O)OCc2nnc(-c3ccccc3)o2)s1	31.8	x	-5.6	15.2	28.6	x
COc1ccc(-c2cc3ccccc3n2CC(O)Cn2nc(C)cc2C)cc1 (centres undefined)	35.0	-10.0	2.5	41.2*	32.2	35.4*
Cc1ccsc1/C=C/c1ccc2cccc(O)c2n1	29.6	-14.2	6.3	11.3	24.0	x
O=C(CCl)Oc1ccc2occ(C(=O)c3cccs3)c2c1	-20.4	1.2	-3.6	60.6*	16.9	40.6*
CC(C)(C)c1nnc(NS(=O)(=O)c2cc(Cl)ccc2Cl)s1	-1.7	-8.9	-8.3	-0.4	-12.2	x
CCCOC(=O)C(C)n1cnc2scc(-c3ccc(C)cc3)c2c1=O (centres undefined)	35.6	7.9	-2.4	3.2	33.1	x
CCn1c(SCC(=O)N(C)C2CCCCC2)nc2cc(S(N)(=O)=O)ccc21	4.9	12.0	0.5	40.8*	-8.1	8.7
O=C(/C=C/c1cccc(F)c1)Nc1ccc(S(=O)(=O)N2CCOCC2)cc1	24.5	-6.2	14.7	67.8*	10.8	45.0*
O=C(/C=C/c1ccccc1)Nc1ccc(C(=O)N2CCCCC2)cc1	17.0	21.3	11.6	47.9*	34.1	26.1
Cc1cc(/C(N)=N/OC(=O)c2ccccc2Cl)no1	13.1	5.8	-11.0	-21.0	9.7	x
CC(=O)c1cccc(NC(=O)Cc2cccs2)c1	9.6	x	5.7	9.7	7.5	x
COc1ccc(NC(=O)c2cc3c(-c4ccc(OC)c(OC)c4)nn(C)c3s2)cc1OC	35.5	-29.5	37.5	40.1*	34.5	26.9*
Cc1ccc(C(=O)NNC(=S)NC(=O)c2ccc(Cl)cc2)cc1	36.5	-7.5	-3.6	48.3*	38.2	31.4*
CC(=O)Nc1ccc(O)c(-c2nc3ccccc3s2)c1	28.2	4.4	-5.8	46.2*	2.6	-2.1
COc1ccc(/C=N/n2c(SC)nnc(C(C)(C)C)c2=O)cc1	18.3	2.6	-0.9	0.2	7.5	x
CC(=O)Nc1ccc(S(=O)(=O)Nc2cccc(-n3c(C)nc4ccccc4c3=O)c2)cc1	2.3	x	0.0	-2.1	-3.1	x
CCCCn1nnc(NC(=O)c2ccc(-c3cccc([N+](=O)[O-])c3)o2)n1	30.0	x	x	13.1	9.1	x
O=C(Cc1cccc(NC(=O)C2CCCN(C(=O)CCc3ccccc3)C2)c1)Nc1ccc(C(=O)N2CCOCC2)cc1 (centres undefined)	x	2.4	-3.3	x	x	x
CC(C)NC(=O)N(C)C[C@@H]1Oc2c(NC(=O)C3CCOCC3)cccc2C(=O)N([C@@H](C)CO)C[C@H]1C	-21.0	-14.3	-2.3	96.6*	-8.3	-10.1
SMILES	tim23-1 inh	PfHsp90 yeast 2	B2AR ag	TIM10 inh	tim10-1 inh	tim10 confirm
CCOC(=O)c1cc(C)n(-c2ccccc2)c1C	17.6	-2.7	-1.3	-21.1	7.8	x
Cc1nnc(-c2cccc(Br)c2)c2cn(-c3ccccc3)nc12	27.5	-43.4	-9.3	45.7*	31.6	46.3*
Cc1nc2oc3c(NCc4ccccc4)ncnc3c2c2c1COC(C)(C)C2	40.0	12.8	-5.5	40.5*	36.6	25.4
O=C(c1c(Cl)nc2sccn12)N(C(=O)c1c(Cl)nc2sccn12)c1ccc(Cl)cn1	47.7	0.3	-1.8	42.0*	27.2	21.6
COc1ccc(NC(=S)NNC(=O)COc2ccc(Cl)cc2Cl)cc1	41.5	-21.5	-18.4	46.6*	29.9	-12.7
S=C(NCc1ccco1)Nc1cccc(Cl)c1Cl	38.4	x	5.2	41.2*	31.2	29.2
CNC(=S)N(CCc1c(C)[nH]c2ccc(F)cc12)Cc1cccnc1	12.1	-4.4	-2.0	-12.4	12.0	x
S=C(NCC1CCCCC1)Nc1ccc(Oc2ccccc2)cc1	23.0	-9.6	-12.4	54.0*	39.7	30.4*
CCOC(=O)C1CCCN(S(=O)(=O)c2cc3c4c(c2)CCC(=O)N4CCC3)C1 (centres undefined)	20.2	6.2	3.6	16.0	10.3	x
CCOCCCNC(=O)Cn1cnc2c(cnn2-c2ccc(OC)cc2)c1=O	-3.2	21.5	-1.7	49.9*	-13.7	-5.9
CNC(=S)N/N=C/c1c(C)nn(-c2ccc(F)cc2)c1Cl	1.8	x	3.7	42.7*	18.2	-5.5
CCn1cc(/C=N\NC(=O)C2(C)CC2(Cl)Cl)c(C)n1 (centres undefined)	14.0	24.0	-2.4	-1.3	21.0	x
CCOC(=O)c1c(C)[nH]c(C)c1C(=O)COC(=O)c1cc2ccccc2cc1OC	21.4	-3.3	-4.7	9.3	34.3	x
CC1CCC2(CC1)NC(=O)N(CC(=O)Nc1cccc(S(=O)(=O)N3CCCC3)c1)C2=O (centres undefined)	12.2	24.7	0.8	-0.8	7.5	x
O=C(Oc1ccc2[nH]cc(CCN3C(=O)c4ccccc4C3=O)c2c1)c1ccco1	30.3	x	5.2	43.4*	31.3	39.0*
OC1CCCN(c2c3c(nc4cc(-c5cccc(Cl)c5)nn24)CCC3)C1 (centres undefined)	20.6	-16.5	-5.4	-23.4	32.7	x
COCCCNC(=O)/C(C#N)=C/c1cccc(NC(=O)c2ccccc2Cl)c1	43.8	-26.6	10.0	45.1*	31.7	45.5*
O=C(Cn1c2ccc(F)cc2c2nc3n(c(=O)c21)CCS3)Nc1ccc(Cl)cc1F	7.8	-22.4	-4.2	41.1*	37.7	33.5*
CCC(C)(C)C1CCC(=NNC(=S)Nc2cccnc2)CC1 (centres undefined)	45.5	-26.9	5.6	41.5*	32.6	45.2*
N#CC1=C(N)SC(N)=C(C#N)C1CCc1ccccc1	32.5	-1.4	-67.6	70.3*	30.1	-14.2
CN(C(=O)c1cccc(NC(=O)Cc2ccc(NC(=O)C3CCN(C(=O)C4CCCCC4)CC3)cc2)c1)C1CC1	x	-8.2	-9.6	x	x	x
O=c1oc2c3c4c(cc2c2c1CCC2)OCCN4CCC3	38.5	-17.7	-17.7	41.3*	34.2	2.2
c1cn2c(NC3CCCCC3)c(-c3ccc(SC4CCCCC4)cc3)nc2cn1	-3.1	-14.1	-0.3	-1.2	5.8	x
CCC(C)(C(=O)NC1CCCC1)N(Cc1cccs1)C(=O)Cc1cccs1 (centres undefined)	20.6	5.9	-0.9	45.1*	22.9	15.5
